Assay outcomes deposited in PubChem by several laboratories.
In the library only some 0.6% were active in any assay of this set; here they are far more common.
Hsp90 inh: tumor Hsp90 inhibitors, primary screen, cell lysate, fluorescence polarization, NCI-N417 lysate. hit rate 0.35% among 64,000. Heat shock protein HSP 90-alpha (Homo sapiens), P07900. Cy3B-geldanamycin FP displacement. inhibition, % at 30 µM;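 active means inhibition above 50%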
CatB mix inh: cathepsin B inhibitors from pooled compounds, primary screen, biochemical, compound mixtures, AMC fluorescence. Purified cathepsin B, AMC dipeptide fluorescence. inhibition, %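 (ten-compound pools at 5 µM per compound and 50 µM total)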. hit rate 0.06% among 62,000. AID 488, 2006; in the data active means inhibition above about 22%, passing the limit was not always enough; inconclusive means no clear call, values can overlap the other calls
CatB block: human cathepsin B inhibitors, primary screen, biochemical, fluorogenic substrate; P07858; purified cathepsin B, fluorescence; inhibition, %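 (tested at 10 µM)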; hit rate 0.1% among 63,000; AID 453, 2006; in the data active means inhibition above about 21%
CatL inh: inhibitors of human cathepsin L, biochemical; purified cathepsin L, fluorogenic substrate, fluorescence; AID 460, 2006; hit rate 0.17% among 58,000; inhibition, %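 (tested at 10 µM)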; in the data active means inhibition above about 45%
CatS inh: inhibitors of human cathepsin S, biochemical, compound mixtures | recombinant cathepsin S, AMC dipeptide fluorescence, pooled mixtures | hit rate 0.06% among 62,000 | P25774 | inhibition, %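 (tested at 5 µM per compound within 10-compound mixtures)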; in the data active means inhibition above about 32%, passing the limit was not always enough; inconclusive means no clear call, values can overlap the other calls
Target sequence (P25774 115-331 limits assumed): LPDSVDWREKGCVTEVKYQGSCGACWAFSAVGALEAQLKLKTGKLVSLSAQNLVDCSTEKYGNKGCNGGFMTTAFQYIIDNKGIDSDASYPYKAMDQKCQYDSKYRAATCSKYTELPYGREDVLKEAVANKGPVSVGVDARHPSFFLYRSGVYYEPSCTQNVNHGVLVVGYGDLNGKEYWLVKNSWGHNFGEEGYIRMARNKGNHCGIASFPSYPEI
Large screens that a line does not name were inactive; ! = not active in a repeat.

CCOC(=O)c1c(N)n(Cc2ccco2)c2nc3ccccc3nc12	none
Cn1cccc1CNCCc1ccccc1F	CatL inh 54
CCc1ccccc1NC(=O)CSc1nnc([C@@H](N)Cc2c[nH]c3ccccc23)o1	CatL inh 120
COc1ccc2[nH]c(C[N+](C)(C)C)cc2c1	none (no result: CatB mix inh, CatB block, CatL inh, CatS inh)
CCN(CC)c1ncnc2c1ncn2[C@@H]1O[C@H](COP(=O)(O)OP(=O)(O)C(Br)(Br)P(=O)(O)O)[C@@H](O)[C@H]1O	none (no result: CatB mix inh, CatB block, CatL inh, CatS inh)
CCn1nc(-c2cccs2)nc2c(=O)n(C)c(=O)nc1-2	Hsp90 inh 98, CatB mix inh 86, CatB block 82, CatL inh 81, CatS inh 87
COc1ccc2[nH]cc(CCN3CCCC3)c2c1	none (no result: CatB mix inh, CatB block, CatL inh, CatS inh)
C[Se]C[C@H](N)C(=O)O	none (no result: CatB mix inh, CatB block, CatL inh, CatS inh)
CCCCn1c(NC(=O)c2ccco2)c(C(=O)OCC)c2nc3ccccc3nc21	Hsp90 inh 72
CCCN(CCC)[C@@H]1CCc2c(F)ccc(O)c2C1	none (no result: CatB mix inh, CatB block, CatL inh, CatS inh)
NC(Cc1cc(O)c(O)cc1O)C(=O)O (configuration not stated)	Hsp90 inh 94 (no result: CatB mix inh, CatB block, CatL inh, CatS inh)
NCC#Cc1ccccc1	none (no result: CatB mix inh, CatB block, CatL inh, CatS inh)
COc1cc2c(cc1OC)-c1c(OC)c(OC)cc3c1C(C2)N(C)CC3 (configuration not stated)	Hsp90 inh 91, CatB block 27, CatS inh inconclusive
CN1CC[C@@]2(C)c3cc(O)ccc3N(C)C12 (some centres not stated)	Hsp90 inh 91 (no result: CatB mix inh, CatB block, CatL inh, CatS inh)
NC(=O)CI	none (no result: CatB mix inh, CatB block, CatL inh, CatS inh)
CN(N=O)c1ccc(O)c(O)c1	Hsp90 inh 93 (no result: CatB mix inh, CatB block, CatL inh, CatS inh)
CC(C)[C@@]1(NC(=O)[C@@H]2C[C@@H]3c4cccc5[nH]cc(c45)C[C@H]3N(C)C2)O[C@@]2(O)[C@@H]3CCCN3C(=O)[C@H](Cc3ccccc3)N2C1=O	Hsp90 inh 87!
CCCC[N+]1(C)C2CC(OC(=O)[C@H](CO)c3ccccc3)CC1C1OC12 (some centres not stated)	none (no result: CatB mix inh, CatB block, CatL inh, CatS inh)
C[C@H]1CCCC(=O)CCC/C=C/c2cc(O)cc(O)c2C(=O)O1	Hsp90 inh 87
COc1ccc2c(c1)C13CCCCC1C(C2)N(C)CC3 (configuration not stated)	none (no result: CatB mix inh, CatB block, CatL inh, CatS inh)
Cc1ccc(NC(=O)CSc2nnc([C@@H](N)Cc3c[nH]c4ccccc34)o2)c(C)c1	CatL inh 93
C[C@H]1C2Cc3ccc(O)cc3C1(C)CCN2CC1CC1 (some centres not stated)	none (no result: CatB mix inh, CatB block, CatL inh, CatS inh)
